Test results as given in PMC5540273 (PLoS ONE, 2017).

system: LRRK2; settings: concentration: 1 μM, replicates: in singlicate; n = 1
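Further: KINOMEscan kinase panel screen.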

SMILES	%Inh [%]
COc1cccc(NC(=O)Nc2ccc(C)c(-c3ccc(C(=O)Nc4ccncc4)cc3)c2)c1 [GSK1398474]	0
CS(=O)(=O)Cc1ccc(Nc2nccc(-c3c(-c4cccc(NC(=O)C5CCCCC5)c4)nn4ncccc34)n2)cc1 [GSK350559]	20
COc1ccc(Nc2nccc(-c3ccc(NC(=O)c4cc5cc(F)ccc5[nH]4)cc3)n2)cc1 [GSK1229496]	0
Cc1cccc2c(-c3ccncn3)c(-c3ccc(F)cc3)nn12 [GW515532]	53
NS(=O)(=O)c1cccc(N/C=C2\C(=O)Nc3ccc(S(=O)(=O)Cc4c(Cl)cccc4Cl)cc32)c1 [GSK398099]	0
O=C(Nc1n[nH]c2nc(-c3ccco3)c(Br)cc12)C1CCN(Cc2ccccc2)C1.O=C(O)[C@H](O)[C@@H](O)C(=O)O (stereo not drawn) [SB-742034]	0
COc1ccc(-c2coc3ccc(-c4nnc(C)o4)cc23)cc1	0
O=c1cc(N2CCOCC2)nc2n(Cc3ccccc3F)ccn12 [GSK2297428]	0
COC(=O)c1cccc(NC(=O)NC2CCN(c3ccnc(Nc4ccc(F)cc4)n3)C2)c1 (stereo not drawn) [GSK1379725]	5
Cc1c(Cn2c(C)c(C)n3c(=O)cc(N4CCOCC4)nc23)cccc1C(F)(F)F [GSK2328680]	0
CNC(=O)c1ccc(C)c(-n2c(C)cc(OCc3ccc(F)cc3F)c(Br)c2=O)c1	0
COc1ccc(Nc2nccc(N3CCC(NC(=O)c4cc5ccccc5s4)C3)n2)cc1 (stereo not drawn) [GSK1379738]	0
CC(=O)c1cccc(NC(=O)NC2CCN(c3ccnc(Nc4ccc(F)cc4)n3)C2)c1 (stereo not drawn) [GSK1379710]	14
O=C1NC(=O)C(c2ccc(Cl)cc2)=C1Nc1cccc(Cl)c1 [SB-317651]	0
Cc1ccc(NC(=O)Nc2ccccc2F)cc1-c1ccc(C(=O)Nc2ccncc2)cc1 [GSK1398477]	15
Cc1ccc(NC(=O)c2ccc(Cl)cc2)cc1-c1ccc(C(=O)Nc2ccncc2)cc1 [GSK1398467]	100
Cc1ccccc1-c1cc(-c2c[nH]nc2-c2ccccn2)ccn1 [GW680061]	23
CC[C@@H]1CO[C@H](C(=O)Nc2ccccc2)CN1c1cc(-c2ccc3c(N)n[nH]c3c2)nc(NC)n1 [GSK2376236]	0

SMILES	%Inh [%]
COc1ccc(CSc2nnc(-c3ccc4ncsc4c3)o2)cc1C(F)(F)F	0
Cc1ccc(-c2nc(Nc3ccncc3)c3ccccc3n2)s1 [GSK189015]	54
Cc1ccccc1Cn1ccn2c(=O)cc(N3CCOCC3)nc12 [GSK2269905]	0
CS(=O)(=O)CCNCc1nc(-c2ccc3ncnc(Nc4ccc5c(cnn5Cc5ccccc5)c4)c3c2)cs1.Cl.Cl [GW569716]	22
Cc1nccc(-c2c(-c3ccc(F)cc3)ncn2CCCN2CCOCC2)n1.Cl [SB-282975]	0
Cn1cncc1C(=O)NC1CCN(c2ccnc(Nc3ccc(F)cc3)n2)C1 (stereo not drawn) [GSK1379717]	0
CN1c2ccc(-c3ccc(C(N)=O)cc3)cc2-c2[nH]ncc2S1(=O)=O	0
CC(C)c1cc(-c2ccc3c(N)n[nH]c3c2)nc(N)n1 [GSK2250882]	0
O=C(Nc1n[nH]c2nc(-c3cccs3)c(Br)cc12)C1CC1 [SB-735297]	0
Cc1ccc(NC(=O)Nc2ccc(Cl)cc2)cc1-c1ccc(C(=O)Nc2ccncc2)cc1 [GSK1398472]	0
Fc1ccc(-c2nn3cccc(F)c3c2-c2ccncc2)cc1 [GW475620]	24
CC(C)c1ccc(O)cc1Nc1ccnc2ccc(C(F)(F)F)cc12 [GW482059]	51
Fc1ccc(-c2nc3n(c2-c2ccncc2)CCS3)cc1 [GI98581]	14
O=C(Nc1n[nH]c2cc(-c3ccsc3)ccc12)C1CC1 [SB-732932]	0
Cc1cnc(N)c(/C=C/c2cncc(C(=O)NCCc3ccc(Cl)cc3Cl)c2)c1.Cl [GSK190937]	0
CC(=O)c1c(C)c2cnc(Nc3ccc(N4CCNCC4)cn3)nc2n(C2CCCC2)c1=O	0
COc1ccc2cc(-c3nc(-c4ccccc4C(C)C)[nH]c3-c3ccncc3)ccc2c1 [SB-660566]	13
CCc1ccc(-c2ccc3c(c2)-c2n[nH]cc2S(=O)(=O)N3C)cc1	0
